Consider 18 compounds from PubChem BioAssay (Tox21).

Records with an inconclusive call do not appear. Calls of active or inactive are those of the source. Unless noted, the call rests on the fitted dose curve.

The target of assay [1] is Gonadotropin-releasing hormone receptor (Homo sapiens) (UniProt P30968). Put plainly: Human gonadotropin-releasing hormone receptor (GnRHR) small molecule agonists, calcium flux assay in GnRHR-HEK293 cells (AID 1920063). Further: nearly all actives have a fitted effect of over 35% in size. Further: potency means the concentration at half of the fitted maximal effect. The method, boiled down:
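We seeded human GnRHR-expressing HEK293 cells for 18 hours, loaded them with calcium dye for an hour at 37 C, added test compounds, and recorded fluorescence intensity kinetically for three minutes.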
For orientation: Calcium flux is commonly read through the fluorescence of an indicator in the cells.

In assay [2] the target is KiSS-1 receptor (Homo sapiens) (UniProt Q969F8). The experiment in a line: Human kisspeptin (KISS1R) small molecule agonists, calcium flux assay in KISS1R-HEK293 cells (AID 1920064; active means well fitted activation curve with a large enough effect in the repeat runs; further: potency means the concentration at half of the fitted maximal effect). The method, boiled down:
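Kinetic calcium assay, 1 s sampling over 3 min at Ex/Em 480/540, in HEK293 cells engineered with human KISS1R; compounds delivered in DMSO after 1 h dye loading.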

Assay [3] can be described thus: p53 small molecule agonists, cell-based qHTS assay: qHTS cell viability counter screen (AID 1963581). Further: nearly all actives have a fitted effect of over 45% in size. In outline: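 Following 5 h attachment, HCT-116 p53RE-bla cells took up compound for 16 h at 37 C; the reporter was read with B/G FRET substrate (2 h RT), and viability then via CellTiter-Glo ATP luminescence.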
On the technique in general: qHTS replaces the single test concentration by a dilution series.

Assay [4] in a line: p53 small molecule agonists, cell-based qHTS assay (AID 1963582; active means well fitted activation curve with a large enough effect in the signal ratio in the repeat runs, not every such curve was filed as active; the % refers to the signal ratio). The method, boiled down:
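In this cell-based concentration-response screen, a p53 response element drives beta-lactamase; cells received DMSO-borne compounds after 5 h culture and were incubated a further 16 h before FRET substrate development.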

Assay [5] can be described thus: cAMP Responsive Elements (CRE) small molecule antagonists, cell-based qHTS assay (AID 1963591; active means well fitted inhibition curve with a large enough effect in the signal ratio in the repeat runs, not every such curve was filed as active; the % refers to the signal ratio). In outline: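 HEK293T cells carrying a CRE-driven beta-lactamase reporter receive compound and NKH477 (0.25 uM final) for 3 h. Fluorescence from LiveBLAzer B/G FRET substrate is read after 2 h at room temperature.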
Assay [6] concerns the target Beta-2 adrenergic receptor (Homo sapiens) (UniProt P07550). Put plainly: Adrenergic beta2 receptor (ADRB2) small molecule antagonists, cell-based qHTS assay (AID 1963592). Further: series mostly up to about 92 µM; nearly all actives have a fitted effect of over 50% in size. The method, boiled down:
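Cells (CHO, stable ADRB2 overexpression) incubated 18-20hr at 37C; compounds added from DMSO; agonist mix (1nM isoproterenol, 100uM IBMX, 25uM Ro-20-1724) added; 0.5hr RT; d2-cAMP and anti-cAMP-cryptate added; 1hr RT; 665/615 nm read.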

Assay [7] concerns the target D(2) dopamine receptor (Homo sapiens) (UniProt P14416). Put plainly: Dopamine D2 receptor (DRD2) small molecule antagonists, cell-based qHTS assay (AID 1963595; active means well fitted inhibition curve with a large enough effect in the signal ratio in the repeat runs, with a control signal flat; the % refers to the signal ratio). The method, boiled down: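 Human DRD2 antagonist qHTS measuring cAMP by HTRF. The cells are exposed to compound for 10 min, then to NKH477 (200 nM) and quinpirole (12 nM) for 30 min at RT, with Ro20-1724 (0.1 mM) present throughout.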

The nature of assay [8]: p53 small molecule agonists, cell-based qHTS assay with human liver microsomes: qHTS cell viability counter screen (AID 1963579). Further: nearly all actives have a fitted effect of over 45% in size. The method, boiled down:
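Viability of p53RE-bla cells is measured as CellTiter-Glo luminescence following a 16 h, 37 C incubation with compound, liver microsomes from human donors and NADPH.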

A short description of assay [9]: p53 small molecule agonists, cell-based qHTS assay with rat liver microsomes: qHTS cell viability counter screen (AID 1963580). Further: nearly all actives have a fitted effect of over 45% in size. In outline:
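Intracellular ATP, by CellTiter-Glo luminescence, defines viability. HCT-116 p53RE-bla cells, 4,000 per well, were compound-treated in the presence of rat liver microsomes and NADPH for 16 h at 37 C.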

The target in assay [10] is 5-hydroxytryptamine receptor 2A (Homo sapiens) (UniProt P28223). The experiment in a line: 5-hydroxytryptamine receptor 2A (HTR2A) small molecule antagonists, cell-based qHTS assay (AID 1963586). Further: nearly all actives have a fitted effect of over 45% in size. In outline: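 Antagonist-mode intracellular calcium assay: DOI (4 nM) added after 5 min compound pre-incubation at room temperature to dye-loaded HTR2A-CHO cells. Fluorescence followed for 3 min, sampled every second.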

Assay [11] shares this target. The experiment in a line: 5-hydroxytryptamine receptor 2A (HTR2A) small molecule agonists, cell-based qHTS assay (AID 1963587). Further: nearly all actives have a fitted effect of over 30% in size. In outline:
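Kinetic calcium-flux fluorescence (2 min, 1 sec intervals) after compound addition in agonist mode. HTR2A-CHO cells were cultured 18 h, then dye-loaded 1 h at 37 C.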

Assay [12] concerns the target Muscarinic acetylcholine receptor M1 (Homo sapiens) (UniProt P11229). The experiment in a line: Cholinergic receptor muscarinic 1 (CHRM1) small molecule antagonists, cell-based qHTS assay (AID 1963588). Further: nearly all actives have a fitted effect of over 40% in size. In outline: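 CHRM1-CHO calcium-flux assay, antagonist mode. Cells were seeded 18 h, dye-loaded 1 h at 37 C and given compound for 5 min at RT, then acetylcholine was added at 50nM. FDSS fluorescence was read 3 min; 15 concentrations, three runs.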

Assay [13] has the same target. Put plainly: Cholinergic receptor muscarinic 1 (CHRM1) small molecule agonists, cell-based qHTS assay (AID 1963589). Further: nearly all actives have a fitted effect of over 35% in size. The method, boiled down: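 Measures agonist-induced intracellular calcium rise. Stable human CHRM1 CHO line, 1 h dye load at 37 C, compounds from DMSO, kinetic fluorescence read.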
Assay [14] deals with D(2) dopamine receptor (Homo sapiens) (UniProt P14416). Put plainly: Dopamine D2 receptor (DRD2) small molecule agonists, cell-based qHTS assay (AID 1963594). Further: nearly all actives have a fitted effect of over 35% in size. Further: potency means the concentration at half of the fitted maximal effect. In outline: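 cAMP accumulation in DRD2-HEK293 cells measured by HTRF after 1 h detection; compounds added 10 min before NKH477 (200nM […]) forskolin-analogue stimulation, 30 min at room temperature, with Ro20-1724 present at 0.1 mM final.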

Assay [15] in a line: G protein-coupled receptor (GPCR) small molecule agonists, calcium flux assay: HEK293 wild type cell line counter screen (AID 1920065). Further: potency means the concentration at half of the fitted maximal effect. In outline: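 Calcium-sensitive dye, loaded 1 h at 37 C into cells cultured 18 h, reports compound-evoked calcium release as fluorescence (Ex/Em 480/540), measured over 3 min. Agonist mode; 15-point titrations, triplicate.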
Assay [16] can be described thus: cAMP Responsive Elements (CRE) small molecule agonists, cell-based qHTS assay (AID 1963590). The method, boiled down:
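A CRE-responsive beta-lactamase reporter in HEK 293T cells was used. Treatment ran 3 h at 37 C; detection used LiveBLAzer B/G FRET substrate for 2 h at room temperature.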

Assay [17] deals with Beta-2 adrenergic receptor (Homo sapiens) (UniProt P07550). Put plainly: Adrenergic beta2 receptor (ADRB2) small molecule agonists, cell-based qHTS assay (AID 1963593).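 Further: CHO cells stably overexpressing human ADRB2.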 The method, boiled down:
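CHO cells stably over-expressing ADRB2 were plated overnight at 37C, then dosed with compounds plus a stimulation mix containing 100uM IBMX and 25uM Ro-20-1724 for 0.5hr at room temperature. cAMP was measured by HTRF competition, 1hr.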

Assay [18] can be described thus: p53 small molecule agonists, cell-based qHTS assay with human liver microsomes (AID 1963577).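 Further: p53 response element beta-lactamase reporter cells with liver microsomes plus NADPH.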 The method, boiled down: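 HLM-supplemented p53RE-bla reporter assay: 16 h compound exposure at 37 C, microsomes and NADPH each 0.5 mg/mL final, read by fluorescence intensity.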
Assay [19] in a line: p53 small molecule agonists, cell-based qHTS assay with rat liver microsomes (AID 1963578). In outline:
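Quantitative HTS of the Tox21 10K library: p53RE-bla cells, rat liver microsomes plus NADPH at 0.5 mg/mL final each, 16 h at 37 C, beta-lactamase fluorescence detection.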

KiSS-1 receptor (Homo sapiens), sequence (Q969F8 whole entry, looked up): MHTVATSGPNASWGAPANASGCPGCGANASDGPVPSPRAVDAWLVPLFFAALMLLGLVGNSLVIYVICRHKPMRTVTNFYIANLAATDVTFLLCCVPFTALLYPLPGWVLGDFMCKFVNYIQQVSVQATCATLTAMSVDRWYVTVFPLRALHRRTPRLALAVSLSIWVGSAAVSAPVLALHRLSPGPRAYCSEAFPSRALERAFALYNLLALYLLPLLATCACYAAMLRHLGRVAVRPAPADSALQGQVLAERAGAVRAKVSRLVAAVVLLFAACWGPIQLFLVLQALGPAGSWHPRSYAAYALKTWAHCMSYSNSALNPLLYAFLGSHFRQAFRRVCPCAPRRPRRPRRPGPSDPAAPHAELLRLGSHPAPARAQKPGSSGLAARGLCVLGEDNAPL
Gonadotropin-releasing hormone receptor (Homo sapiens), sequence (P30968 whole entry, looked up): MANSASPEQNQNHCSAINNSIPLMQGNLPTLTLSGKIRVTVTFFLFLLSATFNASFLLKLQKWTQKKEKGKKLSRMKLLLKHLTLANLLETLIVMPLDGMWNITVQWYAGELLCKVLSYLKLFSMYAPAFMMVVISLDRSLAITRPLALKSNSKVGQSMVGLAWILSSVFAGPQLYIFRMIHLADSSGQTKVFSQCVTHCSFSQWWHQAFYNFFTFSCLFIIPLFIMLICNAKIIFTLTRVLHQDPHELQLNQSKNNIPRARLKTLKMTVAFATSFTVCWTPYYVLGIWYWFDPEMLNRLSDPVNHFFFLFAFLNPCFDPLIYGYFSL
Beta-2 adrenergic receptor (Homo sapiens), sequence (P07550 whole entry, looked up): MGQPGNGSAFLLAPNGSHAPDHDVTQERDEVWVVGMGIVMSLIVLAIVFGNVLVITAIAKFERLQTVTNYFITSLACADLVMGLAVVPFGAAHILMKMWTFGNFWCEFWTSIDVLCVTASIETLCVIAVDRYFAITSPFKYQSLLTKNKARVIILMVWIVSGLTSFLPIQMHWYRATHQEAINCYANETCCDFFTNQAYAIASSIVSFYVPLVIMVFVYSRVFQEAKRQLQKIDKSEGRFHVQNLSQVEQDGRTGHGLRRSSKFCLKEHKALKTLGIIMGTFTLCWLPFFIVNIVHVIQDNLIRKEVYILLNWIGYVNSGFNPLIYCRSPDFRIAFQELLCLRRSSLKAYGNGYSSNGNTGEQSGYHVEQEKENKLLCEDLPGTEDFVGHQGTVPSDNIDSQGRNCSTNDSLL
5-hydroxytryptamine receptor 2A (Homo sapiens), sequence (P28223 whole entry, looked up): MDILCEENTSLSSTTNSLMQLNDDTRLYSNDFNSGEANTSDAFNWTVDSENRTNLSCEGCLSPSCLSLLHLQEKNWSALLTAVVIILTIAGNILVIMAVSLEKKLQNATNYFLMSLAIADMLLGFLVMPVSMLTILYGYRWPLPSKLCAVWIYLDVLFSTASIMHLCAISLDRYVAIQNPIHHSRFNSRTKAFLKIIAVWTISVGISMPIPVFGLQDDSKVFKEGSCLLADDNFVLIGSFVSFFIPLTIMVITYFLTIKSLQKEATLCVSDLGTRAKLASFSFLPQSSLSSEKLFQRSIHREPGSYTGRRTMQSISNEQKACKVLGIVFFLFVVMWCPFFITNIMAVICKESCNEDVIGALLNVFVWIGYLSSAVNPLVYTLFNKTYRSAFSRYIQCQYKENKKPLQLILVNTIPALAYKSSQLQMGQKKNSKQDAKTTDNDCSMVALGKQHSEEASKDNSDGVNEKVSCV
D(2) dopamine receptor (Homo sapiens), sequence (P14416 whole entry, looked up): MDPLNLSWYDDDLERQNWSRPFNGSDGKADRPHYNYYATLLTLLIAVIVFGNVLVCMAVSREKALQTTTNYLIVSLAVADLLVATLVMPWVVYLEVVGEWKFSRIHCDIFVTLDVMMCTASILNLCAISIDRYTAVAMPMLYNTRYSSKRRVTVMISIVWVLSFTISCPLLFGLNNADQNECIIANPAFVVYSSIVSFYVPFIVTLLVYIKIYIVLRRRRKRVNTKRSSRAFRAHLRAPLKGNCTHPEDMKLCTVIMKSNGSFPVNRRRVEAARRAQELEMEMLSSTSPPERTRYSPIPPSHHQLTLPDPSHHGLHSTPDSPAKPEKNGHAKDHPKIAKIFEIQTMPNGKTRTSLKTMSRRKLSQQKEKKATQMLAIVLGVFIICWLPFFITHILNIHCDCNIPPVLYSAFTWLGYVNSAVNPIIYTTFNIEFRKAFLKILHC
Muscarinic acetylcholine receptor M1 (Homo sapiens), sequence (P11229 whole entry, looked up): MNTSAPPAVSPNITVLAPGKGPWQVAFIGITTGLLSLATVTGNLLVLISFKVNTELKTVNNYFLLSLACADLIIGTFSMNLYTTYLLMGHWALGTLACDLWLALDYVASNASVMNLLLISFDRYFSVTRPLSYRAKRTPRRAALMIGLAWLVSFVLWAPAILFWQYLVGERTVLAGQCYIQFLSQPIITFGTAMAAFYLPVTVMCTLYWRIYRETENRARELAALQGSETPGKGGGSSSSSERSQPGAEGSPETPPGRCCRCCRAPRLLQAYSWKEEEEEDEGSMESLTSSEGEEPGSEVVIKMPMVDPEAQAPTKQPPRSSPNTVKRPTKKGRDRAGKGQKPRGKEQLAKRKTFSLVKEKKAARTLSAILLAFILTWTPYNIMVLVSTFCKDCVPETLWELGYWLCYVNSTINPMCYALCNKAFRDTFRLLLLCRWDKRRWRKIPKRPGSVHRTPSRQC

Consider `Cc1cnc(C(=O)NCCc2ccc(S(=O)(=O)NC(=O)NC3CCCCC3)cc2)cn1`, for which the Potency result in assay [1], in assay [2], in assay [3], in [4], in [5] and in assay [6] was “inactive” each time. Also, in assay [7], the Potency result is “inactive”.
As for `O=C1N=C(O)CN1/N=C/c1ccc(-c2ccc([N+](=O)[O-])cc2)o1`, the Potency result in assay [1], in [2], in assay [8], in assay [9], in assay [10] and in assay [11] was “inactive” in each case. Moreover, the Potency result in assay [12], in [13], in assay [14] and in assay [7] was “inactive” throughout.
Turning to `COc1c2occc2cc2ccc(=O)oc12`, the Potency entry in [1], in assay [2], in [15], in [3], in [4] and in assay [16] was “inactive” each time. For the same compound, the Potency entry in [5], in assay [6], in assay [17], in assay [14] and in assay [7] was “inactive” in each case.
`OCCN(CCO)c1nc(N2CCCCC2)c2nc(N(CCO)CCO)nc(N3CCCCC3)c2n1`: the Potency in [1] was 15.1 µM (active); in assay [2], 23.9 µM (active); in assay [15] it was 16.9 µM (active). Also, the Potency result in assay [6], in assay [14] and in [7] was “inactive” each time.
For the compound `CN1[C@@H]2CC[C@H]1CC(OC(=O)C(CO)c1ccccc1)C2` (some centres undefined), the Potency result in assay [1], in assay [2], in [15], in assay [16], in assay [5] and in assay [6] was “inactive” throughout. In assay [14], the Potency entry was “inactive”.
Turning to `CC(C)(C(=O)O)c1ccc(C(O)CCCN2CCC(C(O)(c3ccccc3)c3ccccc3)CC2)cc1` (centres undefined), the Potency entry in assay [1], in assay [2], in assay [3], in assay [4], in assay [16] and in [6] was “inactive” throughout. The Potency result in assay [14] and in assay [7] was “inactive” each time.
Consider `CC(C)n1c(/C=C/[C@@H](O)C[C@@H](O)CC(=O)O)c(-c2ccc(F)cc2)c2ccccc21`, for which the Potency entry in [1], in [2], in [15], in [16], in assay [6] and in assay [17] was “inactive” each time.
On to `CN(C)CCOC(c1ccccc1)c1ccccc1` (tested in a mixture with another compound), for which the Potency result in assay [1], in assay [2], in assay [16], in assay [5], in assay [14] and in assay [7] was “inactive” each time.
Take `CCCCCc1ccc(O)cc1`: the Potency result in assay [1], in [2], in [18], in assay [19], in assay [3] and in assay [10] was “inactive” in each case. The Potency entry in assay [16], in [6], in assay [17], in assay [14] and in assay [7] was “inactive” each time.
Take `CC(C)c1c(C(=O)Nc2ccccc2)c(-c2ccccc2)c(-c2ccc(F)cc2)n1CC[C@@H](O)C[C@@H](O)CC(=O)O`: the Potency entry in assay [1], in [2], in assay [15], in assay [3], in assay [6] and in assay [14] was “inactive” throughout. Moreover, in [7], the Potency result is “inactive”.
With `CN1CCN(C2=Nc3cc(Cl)ccc3Nc3ccccc32)CC1`, the Potency result in [1], in assay [2], in assay [15], in assay [3], in assay [16] and in assay [5] was “inactive” each time. Moreover, in [6], the Potency result was “inactive”.
`CC(C)(C)c1ccc(C(O)CCCN2CCC(C(O)(c3ccccc3)c3ccccc3)CC2)cc1` (centres undefined): the Potency entry in assay [1], in assay [2], in assay [15], in assay [5], in [6] and in assay [17] was “inactive” each time. Further, the Potency entry in [14] is “inactive”.
For `CC(C)c1nnc2ccc(-c3ocnc3-c3cc(F)ccc3F)cn12`, the Potency result in assay [1], in [2], in assay [15], in [3], in assay [11] and in assay [13] was “inactive” throughout. Also, the Potency entry in assay [6], in assay [14] and in assay [7] was “inactive” in each case.
Take `CCCC(=O)Nc1ccc(OCC(O)CNC(C)C)c(C(C)=O)c1` (centres undefined): the Potency result in assay [1], in assay [2], in assay [15], in assay [3], in assay [16] and in [5] was “inactive” in each case. For the same compound, in assay [7], the Potency result is “inactive”. Also, the Potency in [14] was 18.8 µM (active).
With `CCCCCCCCC(CCCCCC)C(=O)O` (centres undefined), the Potency entry in assay [1], in assay [2], in [18], in assay [19], in assay [8] and in assay [3] was “inactive” throughout. In addition, the Potency result in assay [4], in assay [10], in assay [11], in assay [12], in assay [13] and in assay [16] was “inactive” throughout. Moreover, the Potency result in [5], in [6], in [14] and in assay [7] was “inactive” throughout.
For the compound `Cc1cc(NS(=O)(=O)c2ccc(N)cc2)no1`, the Potency result in assay [1], in [2], in assay [15], in assay [16], in [5] and in assay [6] was “inactive” in each case. The Potency result in assay [14] and in [7] was “inactive” throughout.
Turning to `CS(=O)(=O)c1ccc([C@@H](O)[C@@H](CF)NC(=O)C(Cl)Cl)cc1`, the Potency result in assay [1], in assay [2], in [15], in assay [3], in assay [4] and in assay [10] was “inactive” in each case. Further, the Potency entry in [11], in [16], in assay [5], in assay [17], in assay [14] and in [7] was “inactive” throughout.
Take `OCC(O)CO`: the Potency result in [1], in assay [2], in [15], in assay [10], in assay [11] and in assay [12] was “inactive” each time. For the same compound, the Potency result in assay [13], in assay [16], in assay [5], in assay [6], in [17] and in assay [14] was “inactive” each time. Moreover, the Potency entry in assay [7] is “inactive”.
